From PubChem BioAssay AID1619 (SRMLSC, 2009)
Hit rate of the full screen: of about 220,000 compounds, about 830 (0.38%) were called active.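 Rule for the calls: active = compound inhibiting the enzyme by more than half at any dose during confirmatory dose-response retesting; inconclusive = strong single-dose inhibitors picked by rank but not retested; inactive = the rest.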 These entries were drawn from the full list. Entries with a potency or affinity are not part of this list. Non-standard residues stand in square brackets, D forms with d. Residues, ends and D or L forms follow the SMILES beside them. ξ: configuration not given here. *: point of attachment. Cbz = O=C(OCc1ccccc1)*; OBn = c1ccc(CO*)cc1; ξP = O=C(O)C1CCCN1

Biological target: Leucine aminopeptidase (Plasmodium falciparum (isolate 3D7)) (UniProt Q8IL11)
Test: P. falciparum M17LAP inhibitors, primary screen, biochemical, fluorogenic H-Leu-NHMec substrate, 1536-well (AID 1619);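 note: plate controls were full reaction with DMSO carrier for no effect and no enzyme background for full effect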
Conditions: recombinant M17LAP, H-Leu-NHMec fluorogenic kinetic assay; at 30 µM; stronger effect = higher value

Leucine aminopeptidase (Plasmodium falciparum (isolate 3D7)), sequence (Q8IL11 whole entry, looked up): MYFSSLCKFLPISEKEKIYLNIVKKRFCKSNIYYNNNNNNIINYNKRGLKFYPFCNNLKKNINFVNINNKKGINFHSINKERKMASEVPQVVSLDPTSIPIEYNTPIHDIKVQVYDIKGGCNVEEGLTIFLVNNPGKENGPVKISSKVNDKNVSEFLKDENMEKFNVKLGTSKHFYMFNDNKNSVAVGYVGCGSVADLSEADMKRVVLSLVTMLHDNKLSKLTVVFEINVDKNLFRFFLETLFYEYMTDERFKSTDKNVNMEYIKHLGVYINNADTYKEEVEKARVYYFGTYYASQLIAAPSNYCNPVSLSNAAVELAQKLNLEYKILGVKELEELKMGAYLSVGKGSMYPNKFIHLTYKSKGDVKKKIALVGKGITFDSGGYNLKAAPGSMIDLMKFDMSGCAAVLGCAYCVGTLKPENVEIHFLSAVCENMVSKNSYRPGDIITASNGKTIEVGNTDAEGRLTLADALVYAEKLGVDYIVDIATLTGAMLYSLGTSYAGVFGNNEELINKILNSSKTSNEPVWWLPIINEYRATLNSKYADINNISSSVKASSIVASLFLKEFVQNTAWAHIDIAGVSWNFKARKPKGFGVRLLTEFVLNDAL

inhibition, inactive:
Cc1ccccc1N1C(=O)CC2(CCCC2)CC1=O -2.41%, Cc1ccc(/C=C2\NC(=S)NC2=O)cc1[N+](=O)[O-] -1.94%, CN(C)c1ccc(/C=N/N=C(N)N)cc1[N+](=O)[O-] 58.3%, COc1cc(/C=N/NC(N)=O)ccc1OC(=O)c1ccc(C)cc1 -1.66%, Cc1ccc(-n2nnc3c(=O)n(CC(=O)N4CCC(C)CC4)cnc32)cc1 13.8%, OC1COC(OCC2OC(OCc3ccccc3)C(O)C(O)C2O)C(O)C1O (stereo not drawn) -0.69%, Cc1ccc(C(=O)O/N=C(\c2ccccc2)c2cccnc2)cc1 -5.37%, CC1(C)N(O)CC(c2cccs2)=[N+]1[O-] 39.9%, CC(=O)C1(C)N(O)C(C)(C)C(c2cccs2)=[N+]1[O-] (stereo not drawn) 11.1%, NNC(=O)c1ccc(COc2ccc3ccccc3c2)o1 7.87%, COc1cc(/C=N/N2C(=O)C3C4C=CC(CC4)C3C2=O)ccc1O (stereo not drawn) 18.2%, COc1cc(/C=N/N2C(=O)c3ccccc3C2=O)ccc1O 10.3%, O=C1c2ccccc2C(=O)N1/N=C/c1ccc(O)c(O)c1O 9.31%, O=C1C2C3C=CC(CC3)C2C(=O)N1/N=C/c1ccc(O)cc1 (stereo not drawn) 12.3%, O=C(Cn1cnc2c(cnn2-c2ccccc2)c1=O)NC1CCCC1 -1.27%, O=C(Nc1cccnc1)c1ccccc1O 8.37%, CCN(C(=O)COC(=O)c1cc(-c2ccccc2)nn1-c1ccccc1)C1CCS(=O)(=O)C1 (stereo not drawn) -0.44%, COc1ccc(NC(=O)CSc2nnc(-c3cccs3)n2-c2ccccc2)cc1 0.69%, O=C(CSc1nnc(-c2cccs2)n1-c1ccccc1)Nc1ccccc1 8.55%, CCOC(=O)C1=C(O)C(=O)N(c2ccc(S(N)(=O)=O)cc2)C1c1cccc([N+](=O)[O-])c1 (stereo not drawn) 0.08%, O=C(C1=C(O)C(=O)N(CCN2CCOCC2)C1c1ccncc1)c1ccco1 (stereo not drawn) 17.6%, Cc1c(NC(=O)C(C)Sc2ccccc2)c(=O)n(-c2ccccc2)n1C (stereo not drawn) 8.89%, Cc1c(NC(=O)CSc2nnc(Nc3ccccc3)s2)c(=O)n(-c2ccccc2)n1C 20.1%, Cc1ccc(SC(C)C(=O)Nc2c(C)n(C)n(-c3ccccc3)c2=O)cc1 (stereo not drawn) -0.12%, Cc1nnc(SC(C)C(=O)Nc2c(C)n(C)n(-c3ccccc3)c2=O)n1N (stereo not drawn) 11.1%, O=C(O)CCn1c(C2CCCCC2)nc2ccccc21 10.6%, O=C(CSCc1cccc(CSCC(=O)Nc2ccccc2)n1)Nc1ccccc1 6.32%, CCc1cccc(NC(=O)CCSCCC(=O)Nc2cccc(CC)c2)c1 10.7%, CC(C)OC(=O)CSc1ncnc2c1cnn2-c1ccccc1 -11.6%, S=C(NCc1ccco1)Nc1ccccc1Cl 2.12%, Cc1cc(C)nc(NS(=O)(=O)c2ccc(NC(=O)CN3C(=O)c4ccccc4C3=O)cc2)n1 8.34%, Cc1cc(NS(=O)(=O)c2ccc(NC(=O)c3cnc4sccn4c3=O)cc2)nc(C)n1 -3.04%, Cc1noc(NS(=O)(=O)c2ccc(NC(=O)c3cnc4scc(C)n4c3=O)cc2)c1C 49.8%, COc1cc(NS(=O)(=O)c2ccc(NC(=O)CN3C(=O)c4ccccc4C3=O)cc2)nc(OC)n1 45.7%, CN1C(=O)CS(=O)c2ccc(C(=O)NCCC3=CCCCC3)cc21 (stereo not drawn) -0.02%, CCC(=O)N(Cc1ccc(C)cc1)Cc1cc2cc3c(cc2[nH]c1=O)OCO3 -7.35%, O=C(c1ccccc1)N1CCN(C(=O)c2ccccc2)C1c1ccccc1 -9.12%, Cc1cccc(NC(=O)CSCc2nc3c(nnn3Cc3ccc(F)cc3)c(=O)[nH]2)c1C 22.9%, O=C(CSCc1nc2c(nnn2Cc2ccc(F)cc2)c(=O)[nH]1)Nc1c(Cl)cc(Cl)cc1Cl 30.5%, CN1CCN(C(=O)C2=C[C@@H](c3ccccc3)C[C@@H](OCCCCO)O2)CC1 2.48%, C=CCOc1c(CNc2cccc(C(=O)O)c2)cccc1OC 1.85%, COc1ccc(Br)cc1/C=N/Nc1cccc(C(=O)O)c1 25%, O=C(NNC(=O)C1[C@H]2CCCC[C@@H]12)Nc1cccc2ccccc12 (stereo partly drawn) 0.58%, C/C(=N/OC(=O)c1c(F)cccc1F)c1nccs1 -5.2%, CC(=O)C1=C(O)C(=O)N(c2ccc(Br)cn2)C1c1ccc(F)cc1 (stereo not drawn) 20.5%, O=C(O)CCC(=O)N1CCC[C@H]1C(=O)O 3.33%, O=C(CNC(=O)OCc1ccccc1)NCC(=O)N1CCCC1C(=O)OCc1ccccc1 (stereo not drawn) (Cbz-Gly-Gly-[ξP]-OBn) 2.1%, Cc1ccc(C(=O)CN(C(=O)c2ccc(Cl)c(Cl)c2)N2C(=O)C3C4C=CC(C4)C3C2=O)cc1 (stereo not drawn) -2.9%, Cc1ccc(NC(=O)CSc2ncc3ccccn23)cc1C -1.12%, CCCc1cc(=O)[nH]c(SCC(=O)Nc2ccc3c(c2)CCC3)n1 19.8%, Cc1ccc(NC(=O)CSc2ncn(-c3ccccc3)n2)cc1C 3.12%, O=C(CSc1ncc(S(=O)(=O)c2ccccc2)c(=O)[nH]1)Nc1ccccc1Cl 28.8%, O=C(CSc1nc(-c2ccco2)cc(C(F)(F)F)n1)Nc1ccc2c(c1)CCC2 15.2%, O=C(CSc1ncccn1)Nc1ccc2c(c1)CCC2 -3.11%, Cc1ccc2nc(SCC(=O)Nc3ccc4c(c3)CCC4)[nH]c2c1 -0.04%, COc1cccc(NC(=O)CSc2ncc(S(=O)(=O)c3ccccc3)c(=O)[nH]2)c1 9.3%, COc1cc(/C=C/C(=O)c2c(O)cc(C)oc2=O)cc(OC)c1O 23.1%, CCOC(=O)c1sc(NNC(=O)c2ccc(F)cc2)nc1C 4.21%
